Data from PubChem BioAssay (NCATS).
Inconclusive results are not listed. Calls of active or inactive are those of the source. Unless noted, the call rests on the fitted dose curve; in most records, active means well fitted curve in the direction sought with a large enough effect; inconclusive means small, poorly fitted or top-dose-only effect, or another doubt; inactive means no such curve, though single readings can be large; an effect the other way counts as inactive or inconclusive.

What was measured:
[1] = qHTS for Inhibitors of Plasmodium falciparum (DD2) proliferation (AID 504314);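 further: parasite DNA measured by SYBR Green fluorescence after red cell lysis; plate controls were DMSO vehicle for no effect and artemisinin wells for full effect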
Procedure, shortened: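 Normalization used 0.29 uM artemisinin as full inhibition and DMSO as baseline. Parasitized erythrocytes were exposed to compounds for 72 h (37C, 5% CO2), then lysed with saponin/Triton buffer containing SYBR Green I.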

[2] = qHTS for Inhibitors of Plasmodium falciparum (GB4) proliferation (AID 504315);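 further: 0% = DMSO vehicle and -100% = 0.29 µM artemisinin control; nearly all actives have a fitted effect of over 50% in size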
Procedure, shortened: (§1)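 Parasite growth measured as SYBR Green DNA fluorescence (ex 485, em 535 nm) after overnight lysis following 72 h culture at 37 °C, 0.3% parasitemia, 2.5% hematocrit. Values normalized against DMSO and 0.29 uM artemisinin controls, with plate-stack correction.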

[3] = qHTS for Inhibitors of Plasmodium falciparum (7G8) proliferation (AID 504316);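 further: series mostly up to about 6.7 µM; 0% = DMSO vehicle and -100% = 0.29 µM artemisinin full kill; nearly all actives have a fitted effect of over 65% in size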
Procedure, shortened: as §1

[4] = qHTS for Inhibitors of Plasmodium falciparum (HB3) proliferation (AID 504318);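 further: 0% = DMSO vehicle and -100% = artemisinin control; nearly all actives have a fitted effect of over 60% in size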
Procedure, shortened: as §1

[5] = qHTS for Inhibitors of Plasmodium falciparum (CP250) proliferation (AID 504320);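 further: plate controls were DMSO vehicle for no effect and 0.29 µM artemisinin control for full effect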
Procedure, shortened: as §1

[6] = molecular target: Atrial natriuretic peptide receptor 1 (Homo sapiens) (UniProt P16066); assay: Natriuretic polypeptide receptor (hNpr1) antagonism - Pilot CMLD screen (AID 1347052; calls by dose curve;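 further: cGMP level read as GloSensor luciferase luminescence after agonist stimulation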; further: potency means the concentration at half of the fitted maximal effect;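 on activity change, negative = inhibition: HEK293 cells with hNpr1 stimulated by hNppA peptide at 0.1 nM; series mostly up to about 9.2 µM; on the % scale 0 is the no-effect control and ±100 the full control effect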)
Atrial natriuretic peptide receptor 1 (Homo sapiens), sequence (P16066 whole entry, looked up): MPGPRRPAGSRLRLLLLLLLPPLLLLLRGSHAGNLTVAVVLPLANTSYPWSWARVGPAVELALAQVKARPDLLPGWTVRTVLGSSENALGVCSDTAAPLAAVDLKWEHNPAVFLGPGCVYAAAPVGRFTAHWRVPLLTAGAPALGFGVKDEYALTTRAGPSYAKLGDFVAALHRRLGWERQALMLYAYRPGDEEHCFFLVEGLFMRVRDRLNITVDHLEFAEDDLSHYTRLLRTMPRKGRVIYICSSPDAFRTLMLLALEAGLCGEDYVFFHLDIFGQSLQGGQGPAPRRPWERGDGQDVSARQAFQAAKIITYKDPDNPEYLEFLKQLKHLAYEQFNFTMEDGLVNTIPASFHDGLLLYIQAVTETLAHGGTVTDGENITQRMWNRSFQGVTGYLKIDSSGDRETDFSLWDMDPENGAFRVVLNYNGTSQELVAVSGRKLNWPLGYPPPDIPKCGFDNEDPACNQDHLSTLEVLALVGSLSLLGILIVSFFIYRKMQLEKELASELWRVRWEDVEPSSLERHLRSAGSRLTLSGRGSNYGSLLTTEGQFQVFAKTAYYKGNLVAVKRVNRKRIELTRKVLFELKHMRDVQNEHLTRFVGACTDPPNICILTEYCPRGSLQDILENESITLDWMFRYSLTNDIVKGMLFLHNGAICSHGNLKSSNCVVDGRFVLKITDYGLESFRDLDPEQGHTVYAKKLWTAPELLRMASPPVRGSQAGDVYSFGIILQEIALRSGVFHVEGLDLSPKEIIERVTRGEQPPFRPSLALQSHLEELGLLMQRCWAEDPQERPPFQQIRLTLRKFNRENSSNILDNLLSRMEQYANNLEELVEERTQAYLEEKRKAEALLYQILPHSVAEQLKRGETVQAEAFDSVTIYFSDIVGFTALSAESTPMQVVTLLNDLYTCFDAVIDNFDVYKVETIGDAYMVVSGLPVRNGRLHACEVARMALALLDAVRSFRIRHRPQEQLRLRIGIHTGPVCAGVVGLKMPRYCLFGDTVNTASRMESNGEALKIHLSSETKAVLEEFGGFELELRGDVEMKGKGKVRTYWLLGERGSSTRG

[7] = molecular target: Cytochrome P450 2C9 (Homo sapiens) (UniProt P11712); assay: qHTS Assay for Inhibitors and Substrates of Cytochrome P450 2C9 (AID 883); further: on the % scale 0 is the no-effect control and ±100 the full control effect; nearly all actives have a fitted effect of over 60% in size
Cytochrome P450 2C9 (Homo sapiens), sequence (P11712 whole entry, looked up): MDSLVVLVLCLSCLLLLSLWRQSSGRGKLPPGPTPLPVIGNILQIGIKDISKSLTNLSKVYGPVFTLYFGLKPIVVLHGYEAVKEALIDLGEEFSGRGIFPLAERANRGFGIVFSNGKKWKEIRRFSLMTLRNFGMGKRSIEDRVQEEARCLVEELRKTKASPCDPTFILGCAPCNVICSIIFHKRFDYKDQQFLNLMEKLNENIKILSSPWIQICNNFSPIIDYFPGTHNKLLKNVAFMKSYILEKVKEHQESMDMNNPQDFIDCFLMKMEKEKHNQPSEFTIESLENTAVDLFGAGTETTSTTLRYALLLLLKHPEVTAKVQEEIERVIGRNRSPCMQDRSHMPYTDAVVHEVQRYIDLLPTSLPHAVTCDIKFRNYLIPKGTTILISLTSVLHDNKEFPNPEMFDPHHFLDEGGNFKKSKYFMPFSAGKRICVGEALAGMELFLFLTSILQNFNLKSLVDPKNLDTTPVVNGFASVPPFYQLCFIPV
Procedure, shortened: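 Signal: luciferase luminescence reporting luciferin produced by CYP2C9. Conditions: 10nM enzyme, Luciferin-H 100uM at KM, 25mM KPO4, 37C, 60 min NADPH-driven reaction. Reference: 57uM sulphaphenazole as 100% inhibition.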

[8] = molecular target: Cytochrome P450 3A4 (Homo sapiens) (UniProt P08684); assay: qHTS Assay for Activators of Cytochrome P450 3A4 (AID 885); further: nearly all actives have a fitted effect of over 65% in size
Cytochrome P450 3A4 (Homo sapiens), sequence (P08684 whole entry, looked up): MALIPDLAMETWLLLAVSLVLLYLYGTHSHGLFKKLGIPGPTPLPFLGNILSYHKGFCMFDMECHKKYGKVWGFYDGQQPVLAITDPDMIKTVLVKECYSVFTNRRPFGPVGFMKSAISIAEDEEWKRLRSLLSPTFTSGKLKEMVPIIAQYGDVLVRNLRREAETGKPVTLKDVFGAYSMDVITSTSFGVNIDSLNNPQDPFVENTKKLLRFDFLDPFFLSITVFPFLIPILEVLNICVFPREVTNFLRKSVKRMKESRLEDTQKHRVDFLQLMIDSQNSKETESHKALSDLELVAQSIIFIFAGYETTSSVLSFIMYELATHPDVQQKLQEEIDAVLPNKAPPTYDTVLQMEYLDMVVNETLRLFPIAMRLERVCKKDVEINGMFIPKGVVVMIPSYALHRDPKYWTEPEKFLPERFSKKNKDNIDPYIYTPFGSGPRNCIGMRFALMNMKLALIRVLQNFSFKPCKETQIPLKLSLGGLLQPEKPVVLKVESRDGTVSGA
Procedure, shortened: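 Using 20nM recombinant human CYP3A4 in potassium phosphate (200mM), substrate Luciferin-PPXE at 25uM, luminescent luciferin detection followed a 60-min RT NADPH reaction; data scaled to 57 uM ketoconazole.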

[9] = molecular target: Cytochrome P450 2D6 (Homo sapiens) (UniProt P10635); assay: qHTS Assay for Inhibitors and Substrates of Cytochrome P450 2D6 (AID 891); further: nearly all actives have a fitted effect of over 60% in size; further: potency means the concentration at half of the fitted maximal effect;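 on activity change, negative = inhibition: luciferin methyl ether substrate demethylated by CYP2D6 with NADPH regeneration; on the % scale 0 is the no-effect control and ±100 the full control effect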
Cytochrome P450 2D6 (Homo sapiens), sequence (P10635 whole entry, looked up): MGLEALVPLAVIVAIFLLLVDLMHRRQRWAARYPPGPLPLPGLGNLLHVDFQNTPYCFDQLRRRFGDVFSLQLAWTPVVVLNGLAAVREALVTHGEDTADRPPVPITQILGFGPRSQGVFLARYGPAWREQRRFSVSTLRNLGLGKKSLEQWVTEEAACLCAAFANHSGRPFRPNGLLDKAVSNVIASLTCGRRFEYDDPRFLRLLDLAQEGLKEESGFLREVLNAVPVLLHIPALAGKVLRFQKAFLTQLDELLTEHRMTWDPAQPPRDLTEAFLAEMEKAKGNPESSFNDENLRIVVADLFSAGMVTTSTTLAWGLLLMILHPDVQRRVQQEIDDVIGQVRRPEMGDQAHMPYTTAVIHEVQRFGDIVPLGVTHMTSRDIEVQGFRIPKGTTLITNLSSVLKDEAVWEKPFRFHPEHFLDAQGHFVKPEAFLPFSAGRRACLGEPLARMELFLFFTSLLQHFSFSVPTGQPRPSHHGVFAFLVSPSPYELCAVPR
Procedure, shortened: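 Luminescent read-out of luciferin formed by 5 nM human CYP2D6 demethylating 30 uM Luciferin-ME EGE (Km level) over 60 min at room temperature after NADPH regeneration addition. Data normalized to full inhibition by 1.43 uM quinidine.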

[10] = molecular target: Cytochrome P450 2C19 (Homo sapiens) (UniProt P33261); assay: qHTS Assay for Inhibitors and Substrates of Cytochrome P450 2C19 (AID 899); further: nearly all actives have a fitted effect of over 60% in size; further: potency means the concentration at half of the fitted maximal effect; on activity, negative = inhibition: on the % scale 0 is the no-effect control and ±100 the full control effect
Cytochrome P450 2C19 (Homo sapiens), sequence (P33261 whole entry, looked up): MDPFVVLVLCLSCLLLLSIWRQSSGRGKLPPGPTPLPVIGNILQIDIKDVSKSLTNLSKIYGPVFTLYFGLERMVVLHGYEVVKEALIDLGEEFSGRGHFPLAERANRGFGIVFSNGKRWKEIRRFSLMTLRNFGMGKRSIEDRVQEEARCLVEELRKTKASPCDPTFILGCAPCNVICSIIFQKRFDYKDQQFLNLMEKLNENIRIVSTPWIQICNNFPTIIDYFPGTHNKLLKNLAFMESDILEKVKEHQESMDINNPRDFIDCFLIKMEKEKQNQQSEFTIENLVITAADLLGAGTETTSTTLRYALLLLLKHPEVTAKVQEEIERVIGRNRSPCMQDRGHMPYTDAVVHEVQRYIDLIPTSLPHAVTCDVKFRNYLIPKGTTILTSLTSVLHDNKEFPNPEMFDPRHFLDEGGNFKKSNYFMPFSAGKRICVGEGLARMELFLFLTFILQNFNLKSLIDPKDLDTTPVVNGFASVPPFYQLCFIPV
Procedure, shortened: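 Signal comes from luciferase acting on luciferin released by CYP2C19-mediated hydroxylation of Luciferin-H EGE, 10uM (KM). Assay mix: 5nM enzyme, 50mM KPO4; 60 min at 37C with NADPH regeneration. Data normalized against 57uM ketoconazole.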

[11] = molecular target: Cytochrome P450 3A4 (Homo sapiens) (UniProt P08684); assay: qHTS Assay for Inhibitors and Substrates of Cytochrome P450 3A4 (AID 884); further: series mostly up to about 57 µM; on the % scale 0 is the no-effect control and ±100 the full control effect; nearly all actives have a fitted effect of over 50% in size
Procedure, shortened: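 Luminescent readout of luciferin produced by CYP3A4 (20 nM) dealkylation of Luciferin-PPXE, 25 uM (its KM). NADPH-driven reaction ran 60 min at RT after 10 min compound preincubation; data scaled to 57 uM ketoconazole as 100% inhibition.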

[12] = qHTS Assay for Identification of Small Molecule Agonists for Hypoxia Response Element Signaling Pathway (AID 914; active means well fitted activation curve with a large enough effect in the signal ratio, with a control signal flat, not every such curve was filed as active; the % refers to the signal ratio; further: % of control where 0% means no effect); details: ME-180 (cervical carcinoma) HRE-bla reporter, beta-lactamase ratio, CoCl2, 17 h; stronger effect = higher value
Procedure, shortened: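 HRE-bla ME-180 cells, overnight plating in Opti-MEM with 0.5% dialyzed FBS; cpd titration + EC50 CoCl2, 17 h, 37 degrees Celsius; CCF4 2.5 h RT; 460/530 nm ratio; AC50.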

COC(=O)C1=C(C(=O)OC)[C@@H]2N(Cc3ccccc3)c3ccccc3[C@@]23C[C@@H](C(=O)OC)N(C(=O)Nc2ccccc2F)C3=N1
inactive: Potency [1] | Potency [2] | Potency [3] | Potency [4] | Potency [5]
active: Potency [6] 3350 nM

CCCCOC(OCCCC)C(O)CSc1ccc2ccccc2c1 (stereo not given)
inactive: Potency [1] | Potency [2] | Potency [3] | Potency [4] | Potency [5] | Potency [6]

C[C@H]1Cc2c(COc3ccccc3)nc3c(c2CO1)CN(C(=O)c1cccnc1)CC3
inactive: activity, negative = inhibition [1] 0.654% [at 1.12 µM] | Potency [2] | Potency [3] | Potency [5] | Potency [6]

COc1ccc(C(=O)CC(=O)c2c(O)cc(OC)cc2OC)cc1
active: Potency [9] 1260 nM | Potency [10] 398 nM
inactive: activity change, negative = inhibition [7] -6.49% [at 11.4 µM] | activity change, positive = activation [8] -41.2% [at 11.4 µM] | Potency [1] | Potency [2] | Potency [3] | Potency [4] | Potency [5] | Potency [6]

COC(=O)C(C(C)=O)C1c2ccccc2C=C(C)N1C(=O)OC (stereo not given)
inactive: activity, negative = inhibition [1] -3.36% [at 1.12 µM] | Potency [2] | Potency [3] | Potency [4] | Potency [5] | Potency [6]

COC(=O)N[C@@H](c1cccs1)C(C(C)=O)C(=O)OC (stereo not given in full)
inactive: Potency [1] | Potency [2] | Potency [3] | Potency [4] | Potency [5] | Potency [6]

O=C1NC[C@H](c2ccccc2)N1
inactive: Potency [1] | Potency [2] | Potency [3] | Potency [4] | Potency [5] | Potency [6]

COC(=O)C1=C(C(=O)OC)[C@@H]2N(C)c3ccccc3[C@@]23C[C@@H](C(=O)OC)N(C(=O)c2ccco2)C3=N1
inactive: Potency [1] | Potency [2] | Potency [3] | Potency [4] | Potency [5] | Potency [6]

C=C(CC(=O)OC)C[C@]1(CC(=O)OC)CC2(CC=C(C)C)C(=O)C(C(=O)c3ccccc3)=C(OC(=O)c3ccc(Br)cc3)C(CC=C(C)C)(C1)C2=O (stereo not given in full)
inactive: activity change, negative = inhibition [7] 7.13% [at 11.4 µM] | activity change, positive = activation [8] -37.5% [at 11.4 µM] | activity change, negative = inhibition [9] -5% [at 11.4 µM] | activity, negative = inhibition [10] 79.8% [at 11.4 µM] | Potency [1] | Potency [2] | Potency [3] | Potency [4] | Potency [5] | Potency [6]

Cc1c(O)ccc2c1OCO2
inactive: activity change, negative = inhibition [7] -0.37% [at 11.4 µM] | activity change, negative = inhibition [11] -25.6% [at 11.4 µM] | activity change, negative = inhibition [9] -1.17% [at 11.4 µM] | activity, negative = inhibition [10] 39.4% [at 11.4 µM] | Potency [1] | Potency [2] | Potency [3] | Potency [4] | Potency [5] | Potency [6]

COCCN1C(=O)NC(CCc2ccccc2)C(C(C)=O)=C1C (stereo not given)
inactive: Potency [1] | Potency [2] | Potency [3] | Potency [4] | Potency [5] | Potency [6]

CC(C)=CCn1cnc2c1C(NOCc1ccccc1)=NCN2
inactive: Potency [1] | Potency [2] | Potency [3] | Potency [4] | Potency [5] | Potency [6]

CCCC[C@@H]1CN2[C@H](c3ccc(Br)cc3)[C@H](C)CC[C@H]2C(=O)O1
active: Potency [10] 3980 nM | Potency [6] 944 nM
inactive: activity change, positive = activation [8] -42.5% [at 11.4 µM] | Potency [1] | Potency [2] | Potency [3] | Potency [4] | Potency [5]

CCOC(=O)CN1C(=O)NC(c2cccc(F)c2)C(C(=O)OC)=C1C (stereo not given)
inactive: Potency [1] | Potency [2] | Potency [3] | Potency [4] | Potency [5] | Potency [6]

CC1(OC(=O)c2cccs2)C(=O)C=C2C=C3CCCN3C=C2C1=O (stereo not given)
inactive: activity, negative = inhibition [1] -0.249% [at 1.12 µM] | Potency [2] | Potency [3] | Potency [4] | Potency [5] | Potency [6]

C[C@@H]1C=CCCO[C@]12C(=O)N(Cc1ccc(F)cc1)c1ccccc12
inactive: Potency [1] | Potency [2] | Potency [3] | Potency [4] | Potency [5] | Potency [6]

COC(=O)C1=C(C(=O)OC)[C@@H]2N(C)c3ccccc3[C@@]23C[C@@H](C(=O)OC)N(C(=O)Nc2cccc(C#N)c2)C3=N1
inactive: Potency [1] | Potency [2] | Potency [3] | Potency [4] | Potency [5] | Potency [6]

CCCCCCCC1=CC2=CC(=O)C(C)(OC(C)=O)C(=O)C2=CN1CCc1ccccc1 (stereo not given)
active: Potency [9] 3160 nM
inactive: activity change, positive = activation [8] -45.9% [at 11.4 µM] | activity, negative = inhibition [10] 78.5% [at 11.4 µM] | Potency [1] | Potency [2] | Potency [3] | Potency [4] | Potency [5] | Potency [6]

Cc1c(O)c(=O)c2ccccc2n1C
inactive: activity change, negative = inhibition [7] 25.8% [at 11.4 µM] | activity change, negative = inhibition [11] 0.317% [at 11.4 µM] | activity change, negative = inhibition [9] 2.15% [at 11.4 µM] | activity, negative = inhibition [10] 73.4% [at 11.4 µM] | Potency [1] | Potency [2] | Potency [3] | Potency [4] | Potency [6]

CC1(O)C(=O)C=C2C=C3CCCN3C=C2C1=O (stereo not given)
inactive: activity change, negative = inhibition [7] 3.99% [at 11.4 µM] | activity change, negative = inhibition [11] -12% [at 11.4 µM] | activity, negative = inhibition [10] 32.3% [at 11.4 µM] | Potency [1] | Potency [2] | Potency [3] | Potency [4] | Potency [5] | Potency [6]

C[C@@H]1CC[C@H]2C(=O)O[C@H](CN=[N+]=[N-])CN2[C@@H]1c1ccc(Br)cc1
inactive: activation [12] 9.69% | Potency [1] | Potency [2] | Potency [3] | Potency [4] | Potency [5] | Potency [6]
active: Potency [10] 398 nM
